# “And” between values parts separate entries of the source, which are not always exact repeats. Identical values can stand only once. The whole screen tested about 310,000 compounds, of which about 17,000 (5.5%) were called active. Roughly 11% stayed inconclusive and do not appear here. Many of the other results were omitted from the sample, so actives are more common in it than they were. Values without a mark were called inactive. Calls come from the whole dose curve; as a rule, active = well fitted inhibition curve with a large enough effect; inconclusive = small, poorly fitted or top-dose-only effect, or effect the other way; inactive = no such curve, though single readings can be large or run the other way.
# Target: Nuclear receptor ROR-gamma (Mus musculus) (UniProt P51450)
# Sequence (P51450 whole entry, looked up): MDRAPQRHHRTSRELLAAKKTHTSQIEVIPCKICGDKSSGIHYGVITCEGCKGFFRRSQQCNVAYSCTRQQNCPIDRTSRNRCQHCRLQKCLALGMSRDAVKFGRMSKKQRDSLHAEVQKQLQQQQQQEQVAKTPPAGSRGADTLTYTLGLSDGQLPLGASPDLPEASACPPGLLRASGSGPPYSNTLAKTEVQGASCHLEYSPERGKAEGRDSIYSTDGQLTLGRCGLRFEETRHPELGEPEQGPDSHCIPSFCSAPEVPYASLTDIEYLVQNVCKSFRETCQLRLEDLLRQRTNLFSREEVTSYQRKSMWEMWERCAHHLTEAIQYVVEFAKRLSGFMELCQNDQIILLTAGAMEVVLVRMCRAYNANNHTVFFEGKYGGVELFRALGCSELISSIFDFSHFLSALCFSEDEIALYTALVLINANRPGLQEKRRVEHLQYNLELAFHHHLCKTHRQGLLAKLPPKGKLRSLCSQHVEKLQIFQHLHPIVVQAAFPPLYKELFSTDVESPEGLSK
# Experiment: qHTS for inhibitors of ROR gamma transcriptional activity; note: nearly all actives have a fitted effect of over 60% in size
# Conditions: Drosophila S2 Gal4-RORgamma UAS-luciferase reporter, 20 h; series mostly up to 53.6 µM; activity change, negative = inhibition: at the top concentration
# From the text: NIH Molecular Libraries Probe Production Network [MLPCN] NIH Chemical Genomics Center [NCGC] MLPCN Grant: R03 DA026211-01 Assay Provider: Dan Littman, New York University Assay Overview: The retinoic acid-related orphan receptor (ROR) gamma is a transcription factor that has a central role in the differentiation of Th17 cells, a subset of T helper cells that secrete the inflammatory cytokines IL-17, IL-17F, and IL-22. Th17 cells have been implicated in graft versus host disease, autoimmune disease and asthma. ROR gamma is induced in naive T helper cells in the presence of TGF-beta combined with IL-6, IL-21, or IL-23, and thereafter directs the expression of the Th17 lineage cytokines. To study the mechanism of action of ROR gamma, an insect cell-based assay was screened. This Drosophila Schneider cell line was stably transfected with two vectors: a gene expressing a fusion of the Gal4 DNA binding domain and ROR gamma transactivation domain under the control of the metallothionine promoter and a Photinus luciferase reporter regulated by the Gal4 binding site enhancer, UAS. […] Small molecule inhibitors of ROR gamma activity are detected by a decrease in luciferase reporter activity.
# Assay Protocol Summary: For screening, 600 cells in 4 uL/well were dispensed into white solid 1536-well plates (Grenier) using a solenoid-based dispenser. Following transfer of 23 nL compound or DMSO vehicle by a pin tool, the plates were incubated 1 hr at ambient temperature, and 1 uL/well copper sulfate (700 uM final concentration) was added. The plates were centrifuged 15 s at 1000 RPM and incubated 20 hr at ambient temperature. After addition of 1.5 uL Photinus luciferase detection reagent, the plates were incubated 10 min at ambient temperature and then read by an ViewLux (Perkin Elmer) to detect luminescence. Keywords: NIH Roadmap, MLPCN, MLI, MLSMR, qHTS, NCGC, qHTS, nuclear hormone receptor, retinoic acid-related orphan receptor, ROR gamma
# % is set by controls: 0 for no effect and ±100 for the full control effect; potency is the fitted concentration of half-maximal effect.
Structure (SMILES),"activity change, negative = inhibition",Potency
CC(NC(=O)C(=O)NN=C1CCC(C(C)(C)C)CC1)c1ccccc1 (stereo unspecified),-12.8%,
CC(NCc1nc2ccccc2n1C)C12CC3CC(CC(C3)C1)C2 (stereo unspecified),,5.01 µM (active)
Nc1nonc1-n1nnc(C(=O)N/N=C/c2cc(Br)ccc2O)c1CSC1=NCCS1,,3.16 µM (active)
Cn1cc(CCC(=O)NC2CC2)c2ccccc21,-22.2%,
COCCCNC(=O)c1c(F)c(F)c(F)c(F)c1F,-20.7%,
O=C(c1ccc(Cl)cc1)N1N=C(c2ccccn2)CC1(O)C(F)(F)F (stereo unspecified),,1.41 µM (active)
O=C(Nc1cccnc1)c1cc(Cl)ccc1Cl,-7.73%,
COc1cc(Nc2nc3ccc(Cl)cc3n3cnnc23)cc(OC)c1OC,-4.72%,
Cc1cnc(CNc2nc(-c3cccnc3)nc3ccccc23)cn1,-27.6%,
COc1ccc(N2CCN(C(=O)[C@@H](NC(=O)c3cc(OC)cc(OC)c3)C(C)C)CC2)cc1,-4.96%,
CCN(CC(=O)N1CCCC1)S(=O)(=O)c1ccc(F)cc1,-29.5%,
CN(C)CCSc1nc(N)c2c3c(sc2n1)COC(C)(C)C3,-36.3%,
COc1cc(CC(=O)N2CCC(n3nccc3NC(=O)C3CC3)CC2)cc(OC)c1OC,-6.83%,
O=C(NC(=O)c1ccccc1)NC(=O)c1ccccc1,-17.4%,
Cc1ccn(CCC(=O)N2c3ccccc3CC2C)n1 (stereo unspecified),-3.48%,
O=C(COC(=O)c1ccc(F)cc1)Nc1nc2ccc([N+](=O)[O-])cc2s1,-1.04%,
CC1CCCN(CCCNC(=O)CN2C(=O)COc3ccc(S(=O)(=O)N4CCOCC4)cc32)C1 (stereo unspecified),-12.2%,
O=C(C1CCCN(S(=O)(=O)c2ccccc2)C1)N1CCN(c2ccc(F)cc2)CC1 (stereo unspecified),16.8%,
CCNC(=O)N1CCCC(C(=O)c2ccc(-c3ccccc3)cc2)C1 (stereo unspecified),41.7%,
c1ccc(-c2noc(-c3cccs3)n2)nc1,,1.26 µM (active)
CCC(C)NCC(=O)Nc1ccc([N+](=O)[O-])cc1C(=O)Nc1ccccc1F (stereo unspecified),-9.45%,
COc1cc2[nH]c(=S)n(Cc3ccc(C)o3)c(=O)c2cc1OC,,5.01 µM (active)

Structure (SMILES),"activity change, negative = inhibition",Potency
CCCCCCC(O)(CCN1CCCCC1)c1ccccc1 (stereo unspecified),-0.158%,
O=C(Nc1ccc(C(=O)O)cc1)/C(=C\c1ccccc1)NC(=O)c1ccc(Br)cc1,9.49%,
O=C(N/N=C/c1cccc(O)c1)c1cc2c(ccc3ccccc32)o1,-1.2%,
CCOC(=O)N1CCN(C(=O)C(=O)Nc2sc3c(c2C#N)CC(C)(C)OC3)CC1,9.29%,
O=C(NCc1cc(F)cc(C(F)(F)F)c1)C1CCC(=O)N(C2CCCC2)C1 (stereo unspecified),38.2%,
CCc1nc(N2CCN(C(C)=O)CC2)c2c3c(sc2n1)CCCC3,27.6%,
COCCCNC(=S)N1CCN(c2nc(-c3cccc(OC)c3)cs2)CC1,19.9%,
CC1CCN(S(=O)(=O)c2ccc3c(ccn3CC(=O)O)c2)CC1,-0.22%,
O=C1c2cccc3c([N+](=O)[O-])ccc(c23)C(=O)N1CC1CCCO1 (stereo unspecified),,15.8 µM (active)
CCCCC(c1nnnn1CS(=O)(=O)c1ccc(C)cc1)N1CCC(C(N)=O)CC1 (stereo unspecified),-7.67%,
Cc1c(C)c(C)c2[nH]c(=S)[nH]c2c1C,,2.82 µM (active)
CCOc1ccccc1/C=N/NC(=O)CNC(=O)COc1ccccc1,12.2%,
O=C(CCNS(=O)(=O)c1cccs1)N1CCN(c2ccc(F)cc2)CC1,1.55%,
COc1ccccc1-n1c(-c2cc(-c3ccco3)[nH]n2)n[nH]c1=S,-40.9%,
C/C(CC(=O)Nc1ccc(N(C)C)cc1)=N\NC(=O)c1ccccc1F,-23%,
Cc1cc(C)nc(NC2=NCC(=O)N2c2ccc(Cl)cc2)n1,,0.224 µM (active)
CCCCc1cc(=O)oc2c(C)c(OCC(=O)N3CCC(C(N)=O)CC3)ccc12,-8.21%,
Cc1nc(-c2ccc(Cl)cc2)sc1C(=O)NN,-2.42%,
C[C@H](NC(=O)C1CC(=O)N(c2ccc3c(c2)OCO3)C1)C(=O)NCc1ccco1 (stereo partly specified),-2.28%,
COc1ccc(C)cc1S(=O)(=O)Nc1cccc(Cl)c1Cl,-0.432%,
COCCN(C(=O)CCC(=O)Nc1nccs1)C(C(=O)NCCC(C)C)c1ccc(F)cc1 (stereo unspecified),1.64%,
CCCn1c(CCNc2nc(-c3ccc(OC)cc3)cs2)nc2ccccc21,,11.2 µM (active)

Structure (SMILES),"activity change, negative = inhibition",Potency
COc1ccccc1NC(=O)c1ccc(C)s1,-2.68%,
C/C(=N\NC(=S)NC(C)C)c1ccc(C(C)(C)C)cc1,,1 µM (active)
CS(=O)(=O)N(CC(=O)N1CCCCCC1)c1cccc(Cl)c1Cl,-20.8%,
COc1ccc(N(C(=O)c2snc(C(N)=O)c2N)C(C(=O)NC2CCCC2)c2ccco2)cc1OC (stereo unspecified),17.3%,
O=C(N/N=C/c1ccccn1)c1cccc(NC(=O)c2ccc(Cl)cc2)c1,-27.8%,
CC1CN(C(=O)CCC(=O)NCc2cccnc2)c2ccccc2O1 (stereo unspecified),-22.8%,
COc1ccc(C2=NN(c3nc4ccccc4s3)C(=O)C2)cc1,,5.62 µM (active)
CCCN1C2CCCC1CC(NC(=O)c1cccc(OC)c1)C2 (stereo unspecified),-2.82%,
O=C(c1cccc(F)c1)N1CCC(O)(c2cccnc2)CC1,13.9%,
COc1cccc(CNc2ncc(-c3ccccc3)n2C)c1,-20.9%,
CC1(c2ccc3ccccc3c2)NC(=O)N(CC(N)=O)C1=O (stereo unspecified),-5.53%,
O=[N+]([O-])c1ccccc1S(=O)(=O)Nc1cccc2cccnc12,,501 nM (active) and 708 nM (active)
COc1ccc(C(=O)COC(=O)CNC(=O)c2cccs2)cc1Br,-7.43%,
CCCOC(=O)Nc1sc2c(c1C(=O)OCC)CCC2,7.44%,
COc1ccc(C2=NN(c3ccccc3)C(c3cccs3)C2)cc1 (stereo unspecified),23.1%,
COc1cccc(C(=O)Nc2nc3ccc(S(C)(=O)=O)cc3s2)c1,,7.94 µM (active)
O=C(Nn1cnnc1)c1cc(Cl)ccc1Cl,-18%,
Cc1nc(-c2ccc(F)cc2)c(CC(=O)N2CCN(S(=O)(=O)c3ccc(F)cc3)CC2)s1,33.3%,
c1ccc(CN2CCC(N=C3NN=C(c4ccc5c(c4)OCCO5)CS3)CC2)cc1,,10 µM (active)
CCOc1ccc(S(=O)(=O)Nc2ccc(S(=O)(=O)Nc3cc(OC)ccc3OC)cc2)cc1,30.5%,
COc1cc(/C=N/Nc2ccc(C)cc2)cc(Br)c1O,5.16%,
COc1ccccc1N1CC(C(=O)Nc2nnc(SCC(=O)NCC3CCCO3)s2)CC1=O (stereo unspecified),2.4%,

Structure (SMILES),"activity change, negative = inhibition",Potency
COC(=O)C1=C(O)/C(=C/c2ccc(OCC(=O)Nc3ccccc3)cc2)N=C1C,1.63%,
CSc1ccc(NC(=O)/C=C/C(=O)O)cc1,,0.0794 µM (active)
COc1ccc(/C=C2\NC(=O)[C@@H]3Cc4ccccc4CN3C2=O)cc1,17.6%,
Cc1ccccc1NC(=O)c1ccccc1NS(=O)(=O)c1cccc2cccnc12,-10.1%,
Cc1cccnc1NC(=O)Cn1c(=O)oc2ccccc21,13.7%,
O=C(NCC(=O)N1CCC2(CC1)NCCc1[nH]cnc12)c1ccc(Br)cc1,-10.7%,
Oc1cccc(/C=N/Nc2ccc(Cl)nn2)c1O,,1.41 µM (active)
O=C(Nc1ccncc1)c1ccc([N+](=O)[O-])cc1Cl,-3.39%,
Cc1cccc(COc2ccccc2/C=N/Nc2ccc([N+](=O)[O-])cc2)c1,17.8%,
COc1cccc(CNC(=O)Cc2csc(Nc3nc(=S)[nH]c4ccccc34)n2)c1,,6.31 µM (active)
CCOc1ccc2c(c1)c(=O)c(S(=O)(=O)c1ccc(C)cc1)cn2CC,7.17%,
COc1ccc(CSc2nnnn2-c2ccc(C(=O)O)cc2)cc1,14.9%,
COc1ccc2c(c1)SC(C)CC2=O (stereo unspecified),-11.9%,
COc1ccc(C(=O)c2c(C)c(CCC#N)n3ccccc23)c(OC)c1,3.97%,
COc1ccc2nc(SCC(=O)Nc3c(C)cc(C)cc3C)[nH]c2c1,19.9%,
COc1cccc(CSc2nc3nc(C)cc(C)n3n2)c1,1.6%,
Cc1cc(=O)oc2c(C)c(OCC(=O)NCCc3ccc(S(N)(=O)=O)cc3)ccc12,-3.62%,
CC(NC(=S)Nc1ccccc1)C1COc2ccccc2O1 (stereo unspecified),,6.31 µM (active)
CCn1c(C(C)NC(=O)c2ccc(C)cc2)n[nH]c1=S (stereo unspecified),-40.5%,
COc1ccc(C(=O)NC(=S)NNC(=O)c2c(-c3ccccc3)noc2C)cc1,,6.31 µM (active)
Cn1c(=O)[nH]c(=O)c2c1nc(N1CCN(C(c3ccccc3)c3ccccc3)CC1)n2CCO,27.7%,
C=C(C)COc1ccc(-c2n[nH]c(C)c2-c2ccccc2)c(O)c1,,7.08 µM (active)

Structure (SMILES),"activity change, negative = inhibition",Potency
O=C(N/N=C/c1ccc(O)cc1)/C(=C/c1ccc([N+](=O)[O-])cc1)NC(=O)c1ccccc1,4.46%,
COc1ccc(CCOC(=O)CNC(=O)c2ccc(Cl)cc2Cl)cc1,2.81%,
O=C(O)Cc1ccc(NC(=O)c2cccs2)cc1,-37%,
CCOC(=O)C1(Cc2ccccc2C)CCCN(C(=O)c2ccc(COC)o2)C1 (stereo unspecified),21%,
COCCNC(=O)c1ccc(Cn2c(SCC(=O)NCC3CCCO3)nc3ccc(Br)cc3c2=O)cc1 (stereo unspecified),5.53%,
OC(CNC1CCCC1)COc1ccc(F)cc1 (stereo unspecified),-1.27%,
CCc1ccc(NC(=O)NC(C)c2ccc3c(c2)OCO3)cc1 (stereo unspecified),7.61%,
COc1cccc(NC(=O)C2C(c3ccccc3)C2(Cl)Cl)c1 (stereo unspecified),27.3%,
Cc1ccccc1NC(=O)c1cc(S(=O)(=O)Nc2cccc(C(=O)O)c2)ccc1Cl,13.3%,
COCCOC(=O)C1=C(C)N=c2s/c(=C\c3cccs3)c(=O)n2C1c1cccs1 (stereo unspecified),17.2%,
COc1cccc(Cn2cc(/C=N/NC(=O)c3cc(O)cc(O)c3)c3ccccc32)c1,-0.821%,
Cc1ccc(OCC(=O)Nc2ccc(C(=O)O)cc2NC(=O)COc2ccc(C)c(C)c2)cc1C,35%,
COc1ccccc1NC(=O)CN(c1ccccc1OC)S(=O)(=O)c1ccccc1,30.3%,
Cc1ccc(Cn2cc(C(=O)NN)c(=O)c3ccc(F)cc32)cc1,-6.79%,
CN(Cc1nc2ccccc2c(=O)[nH]1)Cc1cc(=O)oc2ccc3ccccc3c12,-40.8%,
COc1ccc(N2CC(C(=O)N[C@@H](C)C(=O)N3CCCCC3)CC2=O)cc1 (stereo partly specified),-8.28%,
Cc1ccc(CN2CCN(c3ncccn3)CC2)c(C)c1,18.7%,
COc1cccc(S(=O)(=O)NCc2ccc(C(=O)NCc3ccccn3)cc2)c1,-42.1%,

# From PubChem BioAssay AID2551 (National Center for Advancing Translational Sciences (NCATS), 2010)
